# Shown are actives, neighbours in structure and some others; about 15% of the full set was active somewhere.
# TDP1 cell noCPT – qHTS for Inhibitors of human tyrosyl-DNA phosphodiesterase 1 (TDP1): qHTS in cells in absence of CPT. DT40 Tdp1-/- hTDP1 cells, no CPT, ATP luminescence, 48 h. Potency, µM (highest dose often 46.2 µM), without a hit: at the highest dose activity change, negative = growth inhibition, hits mostly inhibitors. actives 15% (n = 420,000); also: nearly all actives have a fitted effect of over 55% in size
#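 Growth kinetics read by CellTiter-Glo luminescence after ≥48 hr at 37 °C. Cells: DT40 Tdp1-/- stably carrying human TDP1, 400 per well, compound exposure in the absence of CPT (DMSO vehicle).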
# 12-LOX inh – Primary qHTS assay for inhibitors of human arachidonate 12S-lipoxygenase (ALOX12): Round 2 | purified 12hLO, xylenol orange hydroperoxide absorbance | Potency, µM (doses to about 108 µM), for the others: at the top dose activity change, negative = inhibition, actives largely listed as inhibitors | actives 1.1% (n = 580,000) | AID 1671190, 2021
# Target sequence (P18054 whole entry, looked up): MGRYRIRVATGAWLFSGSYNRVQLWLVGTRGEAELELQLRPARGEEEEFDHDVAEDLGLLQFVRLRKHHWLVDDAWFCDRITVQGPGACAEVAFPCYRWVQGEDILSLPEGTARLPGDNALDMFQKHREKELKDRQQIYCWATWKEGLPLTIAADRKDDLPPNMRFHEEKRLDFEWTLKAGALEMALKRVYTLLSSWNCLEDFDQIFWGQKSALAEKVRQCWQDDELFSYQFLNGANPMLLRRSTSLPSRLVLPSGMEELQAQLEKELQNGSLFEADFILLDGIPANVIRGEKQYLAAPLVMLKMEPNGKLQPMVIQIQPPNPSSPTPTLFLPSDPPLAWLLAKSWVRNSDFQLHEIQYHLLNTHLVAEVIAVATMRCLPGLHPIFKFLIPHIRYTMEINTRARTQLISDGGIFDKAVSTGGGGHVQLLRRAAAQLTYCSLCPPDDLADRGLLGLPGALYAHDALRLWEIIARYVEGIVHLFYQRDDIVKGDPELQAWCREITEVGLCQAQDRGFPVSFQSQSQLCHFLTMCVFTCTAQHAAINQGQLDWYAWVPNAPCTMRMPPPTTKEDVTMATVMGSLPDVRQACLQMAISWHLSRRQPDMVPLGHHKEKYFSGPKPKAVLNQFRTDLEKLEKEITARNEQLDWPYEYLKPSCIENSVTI
#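 Purified human 12hLO at 150 nM in 25 mM Hepes, 0.01% Triton X-100, pH 7.0, preincubated 15 min at room temperature with compound. Reaction started with 40 uM arachidonic acid, 30 min at room temperature. Hydroperoxide measured by Fe-xylenol orange, 573/405 nm absorbance ratio.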
# ELG1 DNA repair – qHTS screen for small molecules that inhibit ELG1-dependent DNA repair in human embryonic kidney (HEK293T) cells expressing luciferase-tagged ELG1; HEK293T ELG1-luciferase reporter, luminescence, 16 h; DNA damage induced by 5-fluorouridine; Potency, µM (doses to about 46.1 µM), for the others: top-dose activity change, negative = inhibition, usual class: inhibitors; actives 2.3% (n = 330,000); AID 504467, 2011; also: nearly all actives have a fitted effect of over 55% in size
#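 Reporter activity after DNA damage by 5-fluorouridine is monitored. Compound-treated cells incubate 16 hr at 37 °C, then ONE-Glo is added for 30 min before luminescence reading.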
# VP16 counter – VP16 counterscreen qHTS for inhibitors of ROR gamma transcriptional activity. Drosophila S2 Gal4-VP16 UAS-luciferase, luminescence, 20 h. AID 2546, 2010. actives 3.5% (n = 310,000). Potency, µM (doses to about 53.6 µM), without a hit: top-dose activity, negative = inhibition, usual class: inhibitors;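 also: Gal4-VP16 expression switched on by copper sulfate through the metallothionein promoter; nearly all actives have a fitted effect of over 50% in size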
# RORg inh – qHTS for inhibitors of ROR gamma transcriptional activity. Drosophila S2 Gal4-RORgamma UAS-luciferase reporter, 20 h. actives 5.4% (n = 310,000). Nuclear receptor ROR-gamma (Mus musculus), P51450. Potency, µM (series often up to 53.6 µM), for the others: at the top dose activity change, negative = inhibition, usual class: inhibitors; also: nearly all actives have a fitted effect of over 60% in size
#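 Luciferase reporter read in Schneider cells carrying Gal4-RORγ (mouse) and UAS-Photinus luciferase; cells given compound 1 h before 700 uM copper sulfate induction, then incubated 20 h at ambient temperature.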
# TDP1 cell CPT – qHTS for Inhibitors of human tyrosyl-DNA phosphodiesterase 1 (TDP1): qHTS in cells in presence of CPT; chicken DT40 Tdp1-/-;hTDP1 cells + 20 nM CPT, ATP luminescence, 48 h; Potency, µM (titrated, usually from 46.2 µM), for the others: at the highest dose activity change, negative = growth inhibition, most hits filed as inhibitors; actives 12% (n = 420,000); also: nearly all actives have a fitted effect of over 55% in size
#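 Cell growth measured by CellTiter-Glo luminescence after a minimum 48 h, 37 C compound exposure with 20 nM CPT in Tdp1-knockout DT40 cells stably expressing hTDP1, seeded 400/well; qHTS titration format.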
# An asterisk follows results filed as active; i = inactive; ? = inconclusive; nt = no result shown; [ ] = dose if it differs, or a comment. Calls follow the shape of the dose curve; as a rule, active = well fitted curve in the direction sought with a large enough effect; inconclusive = small, poorly fitted or top-dose-only effect, or another doubt; inactive = no such curve, though single readings can be large; an effect the other way counts as inactive or inconclusive. % is scaled to controls: 0 for no effect and ±100 for the full control effect; potency is read from the fitted curve at half-maximal effect.
SMILES,TDP1 cell noCPT,12-LOX inh,ELG1 DNA repair,VP16 counter,RORg inh,TDP1 cell CPT
COc1ccc(C)cc1NC(=O)COC(=O)c1c(C)nn(-c2ccccc2)c1C,11.6µM*,178.1%,?,nt,nt,20.6µM*
CC(=O)c1cccc(-c2ccnc3c2CC(C(=O)NCc2cccs2)O3)c1 (stereo not drawn),0.731µM*,1.2%,nt,nt,nt,0.731µM*
Cc1nc2c(-c3ccc(F)cc3)c(C)nn2c(C)c1CCC(=O)Nc1ccccc1,?,-6.7%,-11.0%,-2.0%,8.0%,?
COc1cc(NC(=S)NCCC(c2ccccc2)c2ccccc2)c(OC)cc1Cl,18.4µM*,39.8µM*,-19.9%,3.16µM*,5.01µM*,9.2µM*
Cc1cccc(C)c1OCCCCc1c(C)n[nH]c1C,?,-45.8%,nt,?,17.8µM*,-22.7%
CN(c1nc2ccccc2nc1Cl)S(=O)(=O)c1ccccc1,23.1µM*,-0.7%,?,?,24.9%,?
COc1ccc(CNC(=O)CCCN2C(=O)CSc3c2c(C)nn3-c2ccccc2)cc1,?,-20.2%,nt,nt,nt,?
COCCNc1ncnc2ccc(-c3cccc(NS(C)(=O)=O)c3)cc12,?,?,nt,-3.0%,?,?
CNC(=O)c1c(NC(=O)c2ccc(S(=O)(=O)N(C)c3ccccc3)cc2)sc2c1CCN(C(C)C)C2,18.4µM*,0.0%,?,?,38.7%,18.4µM*
C/C(=N\NS(=O)(=O)c1ccc(C)cc1)c1cccs1,-29.6%,2.3%,9.0%,3.2%,31.2%,-1.7%
O=C(NCc1ccco1)C(c1ccccc1)N(C(=O)Cc1cccs1)c1ccccc1F (stereo not drawn),25.9µM*,-34.8%,18.4µM*,-25.0%,0.4%,?
COc1ccc(-c2nc3c(c4nnc(SC(C)C(=O)Nc5ccc(C)cc5)n24)COC(C)(C)C3)cc1 (stereo not drawn),?,-3.1%,20.6µM*,-2.4%,24.1%,3.2%
CCC(=O)NC(c1ccco1)c1cc(Cl)c2cccnc2c1OC (stereo not drawn),nt,-13.7%,1.8%,nt,nt,nt
COc1ccc(N2CCCS2(=O)=O)cc1NS(=O)(=O)c1cc(C)ccc1C,nt,48.4%,nt,nt,nt,nt
Cc1ccccc1CN1CCN2C=C(C(=O)NCC3CC3)OC2=NC1=O,nt,-8.0%,nt,nt,nt,nt
O=C1C2CCCN2C(=S)N1C1CCCCC1 (stereo not drawn),?,-20.8%,-0.6%,-9.1%,20.5%,?
Cc1nc2cc(-c3ccccc3)nn2c(C)c1CCC(=O)N1CCN(c2ccc(F)cc2)CC1,10.3µM*,-19.2%,nt,nt,nt,23.1µM*
COc1cccc(C(=O)c2sc(NC(C)C)nc2N)c1,?,-21.1%,20.6µM*,11.2µM*,?,?
CC(=O)NNC(=O)CCn1nnc(-c2ccc(Cl)cc2)n1,-17.6%,-7.8%,-5.1%,-2.8%,26.1%,8.5%
CCc1ccc(N2CC(C(=O)Nc3ccc(OC)c(S(=O)(=O)N4CCOCC4)c3)CC2=O)cc1 (stereo not drawn),-4.5%,12.3%,nt,nt,nt,0.4%
CCN(CC)c1ccc(/C=N/NC(=S)NCc2ccccc2)cc1,16.4µM*,?,-16.5%,3.98µM*,1.26µM*,?
CC(=O)Nc1ccc(C(=O)N2CCN(c3cc(-c4ccc(F)cc4)[nH]n3)CC2)cc1,nt,16.8%,nt,nt,nt,nt
COc1ccc(Nc2nc3ccccc3nc2NS(=O)(=O)c2ccc3c(c2)OCCO3)cc1Cl,nt,-1.3%,nt,nt,nt,nt

# Screens from PubChem.
